Compounds without any hit were thinned out: in the full panel of roughly 83,000, 20% have a hit.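 Cells were grown in 96-well plates and exposed to the test compound at a single concentration for 48 hours; results are reported as percent growth, with values below 10 considered active.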 Active and inactive are the calls of the source.
Legend:
Assay in all cases: NCI-60 one-dose screen, 48 h (100 = growth as untreated, 0 = no growth, -100 = all killed)
Conditions in all cases: 10 µM unless noted
NCI-H23 lung = system: NCI-H23 lung
NCI-H226 lung = system: NCI-H226 lung
NCI-H322M lung = system: NCI-H322M lung
HOP-62 NSCLC = system: HOP-62 NSCLC
NCI-H460 lung = system: NCI-H460 lung
HOP-92 NSCLC = system: HOP-92 NSCLC
NCI-H522 lung = system: NCI-H522 lung
A549/ATCC NSCLC = system: A549/ATCC NSCLC
786-0 renal = system: 786-0 renal
COLO 205 colon = system: COLO 205 colon
DU-145 prostate = system: DU-145 prostate
K-562 leukemia = system: K-562 leukemia
MALME-3M melanoma = system: MALME-3M melanoma
MDA-MB-231 breast = system: MDA-MB-231 breast
RXF 393 renal = system: RXF 393 renal
SF-268 CNS = system: SF-268 CNS
SF-295 CNS = system: SF-295 CNS
SF-539 CNS = system: SF-539 CNS
UACC-257 melanoma = system: UACC-257 melanoma
M14 melanoma = system: M14 melanoma

Measured: growth

CCOC(=O)Cn1c(=O)c2c(c3ccccc3n2C)n2nnc(-c3ccccc3)c12
inactive: NCI-H23 lung 102% | NCI-H226 lung 128% | NCI-H322M lung 115% | HOP-62 NSCLC 95.5% | NCI-H460 lung 102% | NCI-H522 lung 92.6% | A549/ATCC NSCLC 106% | 786-0 renal 104% | COLO 205 colon 114% | DU-145 prostate 111% | K-562 leukemia 84.8% | MALME-3M melanoma 118% | MDA-MB-231 breast 103% | RXF 393 renal 108% | SF-268 CNS 95.2% | SF-295 CNS 110% | SF-539 CNS 102% | UACC-257 melanoma 102% | M14 melanoma 97.6%
active: HOP-92 NSCLC -15.2%

CC1(C)C2CC1C1(/C=N/NC(N)=S)C(C2)C(C#N)(C#N)C1(C#N)C#N (stereo not given)
active: NCI-H522 lung -60.7%
inactive: NCI-H23 lung 89.4% | NCI-H226 lung 109% | NCI-H322M lung 98% | HOP-62 NSCLC 108% | NCI-H460 lung 98.9% | HOP-92 NSCLC 55.5% | A549/ATCC NSCLC 96.4% | 786-0 renal 81.7% | COLO 205 colon 65.4% | DU-145 prostate 82.6% | K-562 leukemia 13.6% | MALME-3M melanoma 67% | MDA-MB-231 breast 57.3% | RXF 393 renal 71.7% | SF-268 CNS 97.4% | SF-295 CNS 111% | SF-539 CNS 101% | UACC-257 melanoma 79.9% | M14 melanoma 87.6%

COc1cc(CCCO)c(OC)c(OC)c1OC
inactive: NCI-H23 lung 104% | NCI-H226 lung 102% | NCI-H322M lung 96.1% | HOP-62 NSCLC 111% | NCI-H460 lung 108% | HOP-92 NSCLC 100% | NCI-H522 lung 106% | A549/ATCC NSCLC 102% | 786-0 renal 103% | COLO 205 colon 122% | DU-145 prostate 109% | K-562 leukemia 104% | MALME-3M melanoma 100% | MDA-MB-231 breast 109% | RXF 393 renal 108% | SF-268 CNS 101% | SF-295 CNS 106% | SF-539 CNS 97.1% | UACC-257 melanoma 103% | M14 melanoma 110%

O=C(Cc1ccc2c(c1)OCCO2)Nc1nc2ccc(F)cc2s1
inactive: NCI-H23 lung 87.1% | NCI-H226 lung 104% | NCI-H322M lung 105% | HOP-62 NSCLC 93.4% | NCI-H460 lung 103% | HOP-92 NSCLC 109% | NCI-H522 lung 87.2% | A549/ATCC NSCLC 102% | 786-0 renal 104% | COLO 205 colon 124% | DU-145 prostate 107% | K-562 leukemia 76.3% | MALME-3M melanoma 97.3% | MDA-MB-231 breast 115% | RXF 393 renal 43% | SF-268 CNS 119% | SF-295 CNS 106% | SF-539 CNS 101% | UACC-257 melanoma 109% | M14 melanoma 100%

Source: PubChem BioAssay (NCI)
